34 compounds from PubChem BioAssay (NCATS) can be followed below.

For assay [1], the target named is Cytochrome P450 2D6 (Homo sapiens) (UniProt P10635). Briefly: qHTS Assay for Inhibitors and Substrates of Cytochrome P450 2D6 (AID 891). Also: nearly all actives have a fitted effect of over 60% in size. Also: potency is read from the fitted curve at half-maximal effect. Summed up:
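Luminescent read-out of luciferin formed by 5 nM human CYP2D6 demethylating 30 uM Luciferin-ME EGE (Km level) over 60 min at room temperature after NADPH regeneration addition. Data normalized to full inhibition by 1.43 uM quinidine.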
A general note: qHTS replaces the single test concentration by a dilution series.

A short description of assay [2]: qHTS Assay for Identification of Small Molecule Agonists for Thrombopoietin (TPO) Signaling Pathway (AID 917). Also: % is scaled to controls: 0 for no effect and ±100 for the full control effect. Summed up: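 Ba/F3 (mouse) + hTPO receptor + GpIIb-promoter luciferase; IL-3 withdrawn overnight; compound + 26 pM TPO (EC50), 24 hrs, 37 C, 5% CO2; Steadylite luminescence, 10 min RT.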
The target of assay [3] is Cytochrome P450 2C9 (Homo sapiens) (UniProt P11712). Kind of assay: qHTS Assay for Inhibitors and Substrates of Cytochrome P450 2C9 (AID 883). Also: nearly all actives have a fitted effect of over 60% in size. An outline of the steps: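 A luminogenic readout tracked human CYP2C9 (10nM) converting deoxyluciferin (100uM, at KM) in 25mM KPO4 during 60 min at 37C with regenerated NADPH. Values normalized to 57uM sulphaphenazole as complete inhibition.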

A short description of assay [4]: qHTS Assay for Identification of Small Molecule Antagonists for NFkB Signaling Pathway (AID 895; active = well fitted inhibition curve with a large enough effect in the signal ratio, with a control signal flat, not every such curve was filed as active; the % refers to the signal ratio; also: % is scaled to controls: 0 for no effect and ±100 for the full control effect). Summed up:
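NFkB-bla ME-180 cervical carcinoma cells with beta-lactamase reporter under NFkB response element; compounds added, then TNF alpha at 10 pM final (EC50), 5 h at 37 C. LiveBLAzer substrate 2 h, room temperature; emission 460/530 nm at 405 nm excitation.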

The target of assay [5] is alpha-glucosidase (Oryza sativa, rice) (UniProt Q653V4). Briefly: Counterscreen for Glucocerebrosidase Inhibitors: qHTS Assay for Rice alpha-Glucosidase at pH 5.0 (AID 997).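 Also: 0% = full activity with enzyme and -100% = basal without enzyme.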 An outline of the steps: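 Endpoint fluorogenic assay at pH 5.0: compounds (0.7 nM to 77 uM) titrated against 4 nM rice enzyme and 400 uM 4-MU-alpha-glucoside for 20 min at room temperature; NaOH/glycine stop, read ex 365/em 440 nm, Hill-fitted AC50.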
(In general: The purpose of a counterscreen is to sort out artefacts and off-target activity.)

Assay [6] has as its target Cytochrome P450 2C19 (Homo sapiens) (UniProt P33261). Kind of assay: qHTS Assay for Inhibitors and Substrates of Cytochrome P450 2C19 (AID 899). Also: nearly all actives have a fitted effect of over 60% in size. Also: potency is read from the fitted curve at half-maximal effect. An outline of the steps: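 NADPH-dependent conversion of Luciferin-H EGE (10uM, at KM) by 5nM enzyme in 50mM KPO4, 60 min at 37C following 10 min compound preincubation. Stopped with luciferin detection buffer; luminescence read after 20 min.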

Assay [7] has as its target Cytochrome P450 3A4 (Homo sapiens) (UniProt P08684). Briefly: qHTS Assay for Activators of Cytochrome P450 3A4 (AID 885). Also: nearly all actives have a fitted effect of over 65% in size. Summed up: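 Human CYP3A4 dealkylates Luciferin-PPXE to luciferin, which luciferase detection converts to light. Substrate was at its KM (25uM), buffer 200mM KPO4, reaction 60 min at RT.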
A short description of assay [8]: qHTS Assay for Identification of Small Molecule Antagonists for Thrombopoietin (TPO) Signaling Pathway (AID 918). Also: potency is read from the fitted curve at half-maximal effect; nearly all actives have a fitted effect of over 60% in size. The following applies: TPO-dependent cell signaling reporter, antagonist mode. Summed up: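 Inhibitors of TPO signaling are sought by stimulating IL-3-starved murine Ba/F3 cells (human TPO receptor, Glycoprotein IIb-driven luciferase) with TPO at its EC50 of 26 pM alongside compound. After 24 hrs at 37 C, reporter luminescence is measured.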

Assay [9] in a line: Cell Viability - LYMP1-003 - Assay at 40 hr (AID 964). Summed up:
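Luminescent ATP signal (CellTiter-Glo) served as the viability read-out after 40 hr compound treatment of human lymphoblastoid LYMP1-003 cells at 37 C. Decreases in ATP were fitted with the Hill equation to give AC50.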

A short description of assay [10]: qHTS assay for small molecule antagonists of peroxisome proliferator-activated receptor delta signaling (AID 588535; active = well fitted inhibition curve with a large enough effect in the signal ratio, with a control signal flat, not every such curve was filed as active; the % refers to the signal ratio;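 as to max response: cells co-treated with a PPAR-delta agonist as stimulator during compound exposure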). The following applies: HEK293T PPARd-UAS-bla, beta-lactamase FRET ratio, 18 h; 460 nm channel. An outline of the steps:
(§1)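 Inhibition of PPAR-delta response element-driven beta-lactamase expression is measured in HEK293T cells exposed to a compound titration series for 18 hrs at 37 C. Half-maximal inhibition comes from Hill equation fitting.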

The target of assay [11] is Peroxisome proliferator-activated receptor delta (Homo sapiens) (UniProt Q03181). Described as above. Summed up:
as §1

Assay [12] concerns the target Peroxisome proliferator-activated receptor gamma (Homo sapiens) (UniProt P37231). Briefly: qHTS assay for small molecule antagonists of peroxisome proliferator-activated receptor gamma signaling (AID 588537; active = well fitted inhibition curve with a large enough effect in the signal ratio, with a control signal flat, not every such curve was filed as active; the % refers to the signal ratio;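 also: reporter cells co-stimulated with 50 nM rosiglitazone agonist during compound treatment; % of control where 0% means no effect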). Summed up: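 Compounds are tested as concentration series for inhibition of rosiglitazone-driven (50 nM) reporter expression in GeneBLAzer PPAR-gamma-UAS-bla HEK293 cells. After 16 h at 37 C, CCF4 substrate is added for 2 h at room temperature and blue/green fluorescence is measured.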

In assay [13] the target is Bile acid receptor (Homo sapiens) (UniProt Q96RI1). Briefly: qHTS assay for small molecule antagonists of farnesoid X receptor signaling (AID 588526; calls by dose curve; also: % is scaled to controls: 0 for no effect and ±100 for the full control effect). An outline of the steps: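 Concentration-response titrations were fitted to the Hill equation for half-maximal inhibition and maximal response, with data normalised to 50 uM chenodeoxycholic acid and DMSO control wells. Cells: FXR-UAS-bla HEK293T, dialyzed FBS.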

The target in assay [14] is Retinoic acid receptor RXR-alpha (Homo sapiens) (UniProt P19793). Kind of assay: qHTS assay for small molecule agonists of retinoid X receptor alpha signaling (AID 588544; calls by dose curve;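 also: 0% = DMSO basal wells and 100% = reference agonist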).
For assay [15], the target named is Thyroid hormone receptor beta (Homo sapiens) (UniProt P10828). Briefly: qHTS assay for small molecule antagonists of thyroid hormone receptor beta signaling (AID 588547; active = well fitted inhibition curve with a large enough effect in the signal ratio, with a control signal flat, not every such curve was filed as active; the % refers to the signal ratio;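 also: cells stimulated with 0.4 nM T3 agonist during compound exposure; series mostly up to about 77 µM; % is scaled to controls: 0 for no effect and ±100 for the full control effect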). The following applies: TR-UAS-bla HEK293, beta-lactamase ratio, antagonist mode, 18 h. An outline of the steps: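 TR-UAS-bla GripTite HEK293 cells in 2% charcoal/dextran FBS medium were preincubated 4 h at 37 C, given compound (0.59 nM to 92 uM) plus 0.4 nM T3 (final) for 18 h, then CCF4 for 2 h at RT; Hill fit gave IC50.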

The nature of assay [16]: qHTS assay for small molecule activators of the nuclear factor-kappa B (NF-kB) signaling pathway (AID 651749; active = well fitted activation curve with a large enough effect in the signal ratio; the % refers to the signal ratio; also: series mostly up to about 77 µM; % of control where 0% means no effect). The following applies: NF-kB-bla ME-180 cells, beta-lactamase FRET ratio, 16 h; stronger effect = higher value. An outline of the steps:
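Human ME-180 cervical cells with an NF-kB-bla construct; compounds added via 23 nL pin transfer, DMSO as vehicle; incubation 16 hr. Reporter activity measured by FRET disruption.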

The structures appear in SMILES notation. Where “and” joins values, the source holds several entries; their conditions need not be identical. Equal entries are not always repeated. Results filed as inconclusive are left out. Calls of active or inactive are those of the source. Unless noted, calls follow the shape of the dose curve; as a rule, active = well fitted curve in the direction sought with a large enough effect; inconclusive = small, poorly fitted or top-dose-only effect, or another doubt; inactive = no such curve, though single readings can be large; an effect the other way counts as inactive or inconclusive.

Sequence of Cytochrome P450 3A4 (Homo sapiens) (P08684 whole entry, looked up): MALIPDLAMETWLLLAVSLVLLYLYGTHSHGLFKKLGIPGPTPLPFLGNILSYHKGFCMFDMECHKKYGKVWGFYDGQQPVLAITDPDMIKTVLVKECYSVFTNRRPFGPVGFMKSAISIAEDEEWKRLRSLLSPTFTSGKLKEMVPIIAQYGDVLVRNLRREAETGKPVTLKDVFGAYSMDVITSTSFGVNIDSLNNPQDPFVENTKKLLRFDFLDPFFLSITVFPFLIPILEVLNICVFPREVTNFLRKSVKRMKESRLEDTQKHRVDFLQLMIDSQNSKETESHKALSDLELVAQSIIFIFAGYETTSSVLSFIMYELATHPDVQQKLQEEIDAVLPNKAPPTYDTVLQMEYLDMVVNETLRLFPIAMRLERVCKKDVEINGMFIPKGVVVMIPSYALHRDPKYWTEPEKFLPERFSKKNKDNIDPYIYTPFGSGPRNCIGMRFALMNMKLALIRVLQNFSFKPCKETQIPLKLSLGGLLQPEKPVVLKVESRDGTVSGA
Sequence of Peroxisome proliferator-activated receptor delta (Homo sapiens) (Q03181 whole entry, looked up): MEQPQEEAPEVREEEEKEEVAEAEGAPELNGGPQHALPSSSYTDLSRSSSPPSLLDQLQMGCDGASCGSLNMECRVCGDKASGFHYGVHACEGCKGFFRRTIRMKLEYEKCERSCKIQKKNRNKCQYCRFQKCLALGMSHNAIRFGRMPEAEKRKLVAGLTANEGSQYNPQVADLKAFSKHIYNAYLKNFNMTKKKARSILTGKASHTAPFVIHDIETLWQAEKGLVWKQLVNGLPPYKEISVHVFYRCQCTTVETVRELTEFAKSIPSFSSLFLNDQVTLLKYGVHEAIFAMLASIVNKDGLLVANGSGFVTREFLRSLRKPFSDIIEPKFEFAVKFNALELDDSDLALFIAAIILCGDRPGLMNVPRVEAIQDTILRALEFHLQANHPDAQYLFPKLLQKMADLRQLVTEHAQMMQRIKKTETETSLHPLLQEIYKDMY
Sequence of Peroxisome proliferator-activated receptor gamma (Homo sapiens) (P37231 whole entry, looked up): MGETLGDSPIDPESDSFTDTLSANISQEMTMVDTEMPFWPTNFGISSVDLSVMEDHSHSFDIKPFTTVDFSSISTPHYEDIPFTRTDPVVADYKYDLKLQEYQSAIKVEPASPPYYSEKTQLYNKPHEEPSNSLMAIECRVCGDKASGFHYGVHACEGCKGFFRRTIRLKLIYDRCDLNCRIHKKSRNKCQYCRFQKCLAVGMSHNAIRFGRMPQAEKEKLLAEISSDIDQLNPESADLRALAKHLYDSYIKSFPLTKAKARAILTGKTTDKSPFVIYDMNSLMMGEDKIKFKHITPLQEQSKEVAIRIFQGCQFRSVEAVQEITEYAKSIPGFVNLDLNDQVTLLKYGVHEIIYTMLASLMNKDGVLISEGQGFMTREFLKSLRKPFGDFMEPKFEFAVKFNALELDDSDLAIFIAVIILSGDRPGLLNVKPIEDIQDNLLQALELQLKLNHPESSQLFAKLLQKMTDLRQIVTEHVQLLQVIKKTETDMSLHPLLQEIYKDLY
Sequence of Cytochrome P450 2C9 (Homo sapiens) (P11712 whole entry, looked up): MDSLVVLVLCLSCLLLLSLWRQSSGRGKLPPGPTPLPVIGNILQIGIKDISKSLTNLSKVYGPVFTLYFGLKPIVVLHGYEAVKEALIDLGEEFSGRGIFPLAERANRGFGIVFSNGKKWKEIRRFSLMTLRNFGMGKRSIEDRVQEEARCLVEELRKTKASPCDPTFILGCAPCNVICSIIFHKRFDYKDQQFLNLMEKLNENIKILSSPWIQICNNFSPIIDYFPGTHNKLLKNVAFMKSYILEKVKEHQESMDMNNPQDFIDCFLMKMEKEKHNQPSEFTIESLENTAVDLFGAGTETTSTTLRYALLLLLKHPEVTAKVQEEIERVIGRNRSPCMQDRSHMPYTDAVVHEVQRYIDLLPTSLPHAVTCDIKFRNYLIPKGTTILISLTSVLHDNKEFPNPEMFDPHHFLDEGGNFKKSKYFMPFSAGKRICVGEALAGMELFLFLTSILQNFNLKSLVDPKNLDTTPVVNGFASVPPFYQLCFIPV
Sequence of Cytochrome P450 2D6 (Homo sapiens) (P10635 whole entry, looked up): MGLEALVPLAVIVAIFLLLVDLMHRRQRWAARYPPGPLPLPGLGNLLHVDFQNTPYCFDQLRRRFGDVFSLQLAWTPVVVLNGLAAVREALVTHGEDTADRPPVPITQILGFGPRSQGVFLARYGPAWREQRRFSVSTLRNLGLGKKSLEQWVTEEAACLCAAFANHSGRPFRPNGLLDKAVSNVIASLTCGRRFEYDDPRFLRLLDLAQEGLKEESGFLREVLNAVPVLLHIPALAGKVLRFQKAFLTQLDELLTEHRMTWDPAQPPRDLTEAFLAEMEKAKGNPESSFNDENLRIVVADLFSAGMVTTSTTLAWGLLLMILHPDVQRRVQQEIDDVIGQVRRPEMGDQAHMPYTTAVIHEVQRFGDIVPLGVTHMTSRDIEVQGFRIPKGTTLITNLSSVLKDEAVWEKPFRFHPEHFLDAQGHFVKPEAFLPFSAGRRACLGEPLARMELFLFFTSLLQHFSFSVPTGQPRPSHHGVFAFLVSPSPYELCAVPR
Sequence of Cytochrome P450 2C19 (Homo sapiens) (P33261 whole entry, looked up): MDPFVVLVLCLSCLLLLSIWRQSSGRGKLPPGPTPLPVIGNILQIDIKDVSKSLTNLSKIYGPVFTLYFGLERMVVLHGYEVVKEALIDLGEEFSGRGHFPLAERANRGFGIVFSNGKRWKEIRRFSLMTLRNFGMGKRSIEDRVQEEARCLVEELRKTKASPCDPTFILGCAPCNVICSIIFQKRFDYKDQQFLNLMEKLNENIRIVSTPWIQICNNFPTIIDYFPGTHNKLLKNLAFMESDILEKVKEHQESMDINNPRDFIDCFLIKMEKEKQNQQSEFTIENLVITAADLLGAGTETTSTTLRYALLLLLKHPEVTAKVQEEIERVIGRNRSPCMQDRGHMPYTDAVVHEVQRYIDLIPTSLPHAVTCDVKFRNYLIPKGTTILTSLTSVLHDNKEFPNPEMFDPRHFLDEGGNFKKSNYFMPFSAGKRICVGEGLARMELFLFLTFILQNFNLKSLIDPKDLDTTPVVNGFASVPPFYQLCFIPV
Sequence of Bile acid receptor (Homo sapiens) (Q96RI1 whole entry, looked up): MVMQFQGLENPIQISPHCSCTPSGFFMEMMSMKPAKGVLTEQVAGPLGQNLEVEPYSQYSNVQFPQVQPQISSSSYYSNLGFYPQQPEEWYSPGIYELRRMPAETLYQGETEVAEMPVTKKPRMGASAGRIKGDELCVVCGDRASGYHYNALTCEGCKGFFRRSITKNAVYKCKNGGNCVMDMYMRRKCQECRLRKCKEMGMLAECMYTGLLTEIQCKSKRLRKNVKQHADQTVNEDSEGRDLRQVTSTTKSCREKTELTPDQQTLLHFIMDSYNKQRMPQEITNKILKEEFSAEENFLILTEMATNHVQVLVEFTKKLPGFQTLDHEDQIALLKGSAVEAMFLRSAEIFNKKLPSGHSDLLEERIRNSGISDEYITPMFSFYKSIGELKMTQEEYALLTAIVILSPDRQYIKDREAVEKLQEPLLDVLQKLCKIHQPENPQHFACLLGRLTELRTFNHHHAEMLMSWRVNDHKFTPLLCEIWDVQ
Sequence of Thyroid hormone receptor beta (Homo sapiens) (P10828 whole entry, looked up): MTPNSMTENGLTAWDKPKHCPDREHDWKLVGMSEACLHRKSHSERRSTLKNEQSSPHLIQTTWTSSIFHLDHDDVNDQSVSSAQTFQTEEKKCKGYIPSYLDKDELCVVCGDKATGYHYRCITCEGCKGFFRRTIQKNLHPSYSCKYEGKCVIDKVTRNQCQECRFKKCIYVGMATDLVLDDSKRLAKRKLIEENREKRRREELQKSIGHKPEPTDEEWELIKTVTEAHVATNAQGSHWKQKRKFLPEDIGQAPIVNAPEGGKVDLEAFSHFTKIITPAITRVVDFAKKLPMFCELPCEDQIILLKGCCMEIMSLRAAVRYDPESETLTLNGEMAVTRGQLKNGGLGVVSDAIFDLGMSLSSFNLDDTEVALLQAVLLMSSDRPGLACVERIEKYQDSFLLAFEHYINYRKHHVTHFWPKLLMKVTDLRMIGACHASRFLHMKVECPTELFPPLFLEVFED
Sequence of Retinoic acid receptor RXR-alpha (Homo sapiens) (P19793 whole entry, looked up): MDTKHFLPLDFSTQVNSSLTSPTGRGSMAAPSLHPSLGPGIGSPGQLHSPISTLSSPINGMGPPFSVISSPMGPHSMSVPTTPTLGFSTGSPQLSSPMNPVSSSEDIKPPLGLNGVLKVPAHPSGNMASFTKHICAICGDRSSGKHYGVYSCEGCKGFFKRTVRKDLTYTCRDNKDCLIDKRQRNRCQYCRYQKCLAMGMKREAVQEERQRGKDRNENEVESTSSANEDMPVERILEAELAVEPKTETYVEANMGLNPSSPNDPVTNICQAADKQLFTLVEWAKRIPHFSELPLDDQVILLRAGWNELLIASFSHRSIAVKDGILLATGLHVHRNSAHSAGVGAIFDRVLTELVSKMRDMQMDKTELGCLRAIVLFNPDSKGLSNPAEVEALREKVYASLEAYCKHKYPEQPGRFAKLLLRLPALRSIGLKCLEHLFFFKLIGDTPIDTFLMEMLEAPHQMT

Turning to `CCCC[S@@](=N)(=O)CC[C@@H](N)C(=O)O`, the Potency entry in assay [1] is “inactive”. In addition, the result in [2] was inactive.

Take `CCN(CC)[C@@H](C)C(=O)N1c2ccccc2Sc2ccccc21`: in assay [3], the Potency result is “inactive”.

As for `C=C(C)[C@@H]1CC=C(C(=O)O)CC1`, the Potency entry in assay [4] and in [5] was “inactive” throughout.

`O=c1[nH]c(=O)n([C@H]2C[C@H](O)[C@H](CO)O2)cc1Br`: the Potency entry in [3], in assay [1] and in [6] was “inactive” in each case.

Consider `COc1c2c(nc3ccccc13)O[C@@H]([C@@](C)(O)CO)C2`, for which the Potency result in assay [4] and in [5] was “inactive” in each case.

Turning to `Nc1nc(Cl)nc2c1ncn2[C@@H]1O[C@@H](COP(=O)(O)OP(=O)(O)OP(=O)(O)O)[C@@H](O)[C@H]1O`, the Potency entry in assay [4] and in [5] was “inactive” each time.

With `Cc1cn([C@H]2C=C[C@H](CO)O2)c(=O)[nH]c1=O`, the Potency entry in [3], in assay [1] and in assay [6] was “inactive” each time.

`OC[C@@H]1O[C@@H](n2cnc3c(NC4CCCCC4)ncnc32)[C@@H](O)[C@H]1O`: the Potency entry in assay [4] was “inactive”.

For `CCCCCCCCCCCCCCCC(=O)NC[C@@H](COP(=O)([O-])OCC[N+](C)(C)C)OCC`, the Potency result in [3], in assay [7] and in assay [5] was “inactive” each time.

On to `CC[C@H](C)[C@@H]1O[C@]2(CC[C@@H]1C)C[C@H]1C[C@H](CC=C(C)[C@@H](O[C@H]3C[C@H](OC)[C@H](O[C@H]4C[C@H](OC)[C@H](O)[C@H](C)O4)[C@H](C)O3)[C@@H](C)C=CC=C3CO[C@@H]4[C@@H](O)C(C)=C[C@H](C(=O)O1)[C@@]34O)O2`, for which the Potency entry in assay [7] was “inactive”. The Potency in [8] is 12.6 µM (active).

Take `C[C@@H]1C[C@@H]2[C@H]3CCC4=CC(=O)C=C[C@]4(C)[C@]3(Cl)[C@@H](O)C[C@@]2(C)[C@@]1(O)C(=O)CO`: the Potency entry in [5] was “inactive”.

`O=S(=O)(NCCNC/C=C\c1ccc(Br)cc1)c1cccc2cnccc12`: in assay [8], the Potency was 10 µM (active). The Potency result in assay [5] is “inactive”.

As for `CN1[C@@H]2CC[C@H]1CC(NC(=O)c1nn(C)c3ccccc13)C2` (some centres undefined), in assay [2], the call was inactive.

Regarding `CCc1cccc2c3c([nH]c12)[C@](CC)(CC(=O)O)OCC3`, the Potency entry in assay [1] and in assay [6] was “inactive” each time.

Consider `O=C1C(=O)c2ccccc2C(O)=C1C(C1=C(O)c2ccccc2C(=O)C1=O)c1ccc(Cl)cc1`, for which the Potency result in assay [7] is “inactive”. The Potency in assay [6] is 3.98 µM (active).

As to `CSC(N)=NCCC[C@@H](N)C(=O)O`, the Potency entry in assay [6] and in assay [5] was “inactive” in each case. In addition, in [8], the Potency is 3.16 µM (active).

For `COc1cc2nc(N3CCN(C(=O)OCc4ccccc4)[C@H](C(=O)NC(C)(C)C)C3)nc(N)c2cc1OC`, the Potency result in assay [7] and in assay [4] was “inactive” each time. For the same compound, the Potency in [8] was 12.6 µM (active).

With `NC(N)=N/N=C(/c1ccccc1)c1ccc(O)cc1O`, the Potency in [1] was 1.26 µM (active).

Consider `Nc1c2c(nc3ccccc13)CCC[C@H]2O`, for which the Potency entry in [3] and in [4] was “inactive” each time.

In the case of `COc1cc2c3cc1Oc1cc(ccc1O)C[C@@H]1c4c(cc(OC)c(O)c4Oc4ccc(cc4)C[C@H]3[N+](C)(C)CC2)CC[N+]1(C)C`, the Potency result in [6] is “inactive”.

Take `C=C[C@H]1CN2CC[C@@H]1C[C@H]2[C@@H](O)c1ccnc2ccc(OC)cc12`: in assay [3], the compound was called inactive.

For `Nc1ccn([C@H]2CC[C@H](CO)O2)c(=O)n1`, the Potency result in [3], in assay [1] and in [6] was “inactive” each time.

Take `Cc1ccc(C(=O)O[C@@H](C(=O)O)[C@@H](OC(=O)c2ccc(C)cc2)C(=O)O)cc1` (tested in a mixture with another compound): the Potency entry in assay [5] is “inactive”.

Take `COC(=O)[C@@H]1[C@H]2C[C@H]3c4[nH]c5cc(OC)ccc5c4CCN3C[C@@H]2C[C@@H](OC(=O)c2cc(OC)c(OC)c(OC)c2)[C@@H]1OC`: the Potency entry in assay [3] and in assay [6] was “inactive” in each case.

Turning to `CN(C)C(=O)/N=N\C(=O)N(C)C`, the Potency in assay [8] is 10 µM (active). For the same compound, the Potency entry in assay [5] was “inactive”.

For the compound `CCNC(=S)NCC`, the Potency result in [7], in assay [9] and in assay [12] was “inactive” in each case. Moreover, the max response in [10] worked out at 61.6%. Further, in [11], the outcome was inactive.

`CC(=O)OC1CC(C)OC(C)O1` (centres undefined): the Potency result in [9], in [13], in assay [12] and in [14] was “inactive” each time. Further, the max response in [10] was -8.33% and -2.28%. The call in assay [11] was inactive. Besides, the activity change % (negative = inhibition) in assay [15] is -11% (inactive) and -10.6% (inactive). Further, in assay [16], the activation was -0.185% (inactive) and -2.01% (inactive).

Take `COc1cc(O)c2c(O)c3c(c4c2c1[C@@]1(C4)C(C)=CCCC1(C)C)[C@H](O)[C@@]1(O)CC(=O)C(C(N)=O)=C(O)[C@]1(O)C3=O`: the Potency in assay [6] is 2.51 µM (active).

On to `COc1cc2c(cc1O)CC[C@@H]1[C@@H]2CC[C@@]2(C)[C@H](O)CC[C@H]12`, for which the Potency entry in assay [5] is “inactive”.

Take `Nc1ccccc1S[C@@H](C[N+](=O)[O-])c1ccc2c(c1)OCO2`: the Potency entry in assay [7] is “inactive”. The figures for the Potency in assay [1] and in [6] were 3.98 µM (active) and 1.58 µM (active), respectively.

Consider `c1ccc(C[n+]2cccc(-c3cc4ccccc4[nH]3)c2)cc1`, for which, in assay [1], the Potency was 1.26 µM (active).

Regarding `COc1ccc(CCN(C)CCC[C@@](C#N)(c2cc(OC)c(OC)c(OC)c2)C(C)C)cc1OC`, the Potency entry in assay [5] was “inactive”.

For `COc1cc(OC)cc([C@H](CNc2ncnc3c2ncn3[C@@H]2O[C@@H](CO)[C@H](O)[C@@H]2O)c2ccccc2C)c1`, the Potency entry in assay [6] is “inactive”.

Take `C[C@@H](COc1ccc(/C=C\c2ccccc2)cc1)[N+](C)(C)C`: the Potency entry in [3], in assay [7], in assay [4], in assay [6] and in [5] was “inactive” in each case.
